Assay results published in ChEMBL document CHEMBL4513216, “Probing the Open Global Health Chemical Diversity Library for Multistage-Active Starting Points for Next-Generation Antimalarials” (ACS Infect Dis, 2020).
The whole screen tested about 69,000 compounds, of which about 8,600 (12%) showed an effect of 50% or more. This is one part of a sample in which strong results are shown more often than they occur.

Test system: Plasmodium berghei
Assay: Screen against P. berghei liver stage (PbLuc), transformed with Luciferase, at 10uM
Assay type: functional, HepG2
Conditions: tested at 10 uM

Row | SMILES | INHIBITION [%]
1 | Cc1ccc(CN(CCCn2ccnc2)Cc2c(F)cccc2F)s1 | 94.1
2 | COc1ccc(-c2nnc(SC(C)C(=O)NC3CCCC3)[nH]2)c(OC)c1 (stereo not drawn) | 51.7
3 | CN(C)CCN1CCO[C@H]2CN(C(=O)N(C)C)C[C@H]21 | 33.4
4 | COCCNC(=O)c1cc(OC)ccc1Br | -85
5 | CN1CCN(Cc2c(Cl)ccc(O)c2Cl)CC1C(=O)O (stereo not drawn) | -27.6
6 | COCC1CN(C(=O)c2ccoc2)Cc2cnn(CC3CCOCC3)c21 (stereo not drawn) | 51.4
7 | CC(=O)N1CCCC2(CN(Cc3ccc(C)s3)CCO2)C1 (stereo not drawn) | -46.8
8 | CC(C)c1nnc2n1CCN(Cc1ccc3c(c1)OCO3)CC2 | 54.6
9 | CC(C)CN1C(=O)CC[C@H]2CN(C(=O)Cn3ccc(=O)cc3)CC[C@H]21 | 33.9
10 | COc1cccc(N2C(=O)CC3(CCNCC3)C2=O)c1 | 22.3
11 | O=C(N1CCCCC1)N1CCCC(c2ncncc2-c2ccncc2)C1 (stereo not drawn) | 17.1
12 | Cc1ccc(N2CCC3(CC2)CC(OCC(C)C)C3)nn1 | 31.2
13 | COc1ccc(C(=O)NC2CC2)c(OC2CCN(CCCSC)CC2)c1 | 60.3
14 | Cn1cnc2c(N3CCCC3)nc(C3CCN(CC4CC4)CC3)cc21 | -14.4
15 | Cc1cc(C)n(CC2CCCN2C(=O)c2cccnc2N(C)C)n1 (stereo not drawn) | 21
16 | CCN(C)c1ncnc2c1CCN(Cc1ccc(F)cc1)CC2 | 22.5
17 | CCn1cc(CN(C)C(=O)c2cccc(CCC(C)(C)O)c2)cn1 | 7.11
18 | CC(C)C(=O)N1CCC(C)(c2cc[nH]n2)CC1 | -16.9
19 | Cc1c(Br)cnn1C(C)C(=O)Nc1nncs1 (stereo not drawn) | 39.9
20 | Cc1ccc(CSc2nc(N)cc(NCCS(=O)(=O)N(C)C)n2)cc1 | 23.5
21 | NC(=O)C1(CCCc2ccncc2)CCCN1 (stereo not drawn) | 1.5
22 | CNC(=O)CN1CC[C@H]2CN(C(=O)c3ccccc3F)C[C@H]2C1 | 19.4
23 | Cc1cnn(CC2CCCN2Cc2nc3ccccc3c(=O)[nH]2)c1 (stereo not drawn) | 26.4

Row | SMILES | INHIBITION [%]
24 | Cc1ccccc1CNC(=O)c1ccccc1-n1cnc(CN)c1 | 33.7
25 | O=C(Cn1cc(Cl)cn1)N1CCNC1=O | 45.9
26 | Cc1cccc(O[C@H]2COCCN(Cc3sc(C)nc3C)C2)n1 | -60.9
27 | CC(=O)NC1CCCN(C(=O)NCc2cccnc2)C1 (stereo not drawn) | -51.5
28 | Cc1cnccc1NCCNC(=O)[C@H]1CNC[C@H](C(=O)N2CCCC2)C1 | 15.9
29 | CC(NC(=O)NCC(C)(C)C(N)=O)c1nc(-c2ccccc2)cs1 (stereo not drawn) | 28.6
30 | CN1C(=O)Cc2cc(-c3csc(CCN4CCOC4=O)n3)ccc21 | 19.2
31 | CC(C)(C)c1nc(CN2CCCC(c3noc(C4CC4)n3)C2)no1 (stereo not drawn) | -41.1
32 | COCC(=O)NCc1cc(=O)n2c(n1)CN(Cc1ccccc1)CCC2 | 25.8
33 | COCCN1CCC2(CC1)CC(c1cccnc1)C(=O)N2C (stereo not drawn) | 26.5
34 | Cn1cc(C[C@H]2[C@H](N3CCOCC3)CCN2C2CCOCC2)cn1 | 0.804
35 | Cc1c(OCC(=O)NCc2ccccc2Cl)c(=O)ccn1C | 39.6
36 | CCN(CC1CCCO1)C(=O)Nc1cc(C)ccc1S(C)(=O)=O (stereo not drawn) | -12.2
37 | Nc1nc2c(c(NC(=O)Nc3ccccc3)n1)CCCC2 | 32.1
38 | Cc1cccc(CC(=O)Nc2cnn(C3CCOC3)c2)c1 (stereo not drawn) | -13.6
39 | N#Cc1cnc2ccccc2c1N1CCC(C(=O)O)CC1 | 35.7
40 | COc1ncc(NCc2ccsc2)cc1C(N)=O | 32.2
41 | CCCC(=O)NCc1cc(Br)c(OC)c(OC)c1 | -26.1
42 | N#Cc1ccc(N2CCN(C(=O)c3cc(C4CC4)[nH]n3)CC2)c(F)c1 | 80.8
43 | CCN(Cc1ccccc1C)S(C)(=O)=O | 5.15
44 | Cc1cc(C)n(CC(=O)N2Cc3cnc(C(C)(C)C)nc3C2)n1 | 51.3
45 | COc1nn(C)c2c1CCCN(C(=O)c1cccc3cccnc13)C2 | 14
46 | COc1ccccc1-c1cccc(C2CCCN(C3CCOCC3)C2)n1 (stereo not drawn) | 36.95

Row | SMILES | INHIBITION [%]
47 | CCCc1n[nH]c(C2CN(C(=O)c3cccc4[nH]ncc34)CCO2)n1 (stereo not drawn) | 33.3
48 | CNC(=O)CNC(=O)c1ccc(-c2scnc2C)nc1 | -89.4
49 | CC(=O)N(Cc1noc(C)n1)C1CCN(Cc2ccccn2)C1 (stereo not drawn) | -39.7
50 | CN(C)C(=O)Cc1nc(CN2CCn3c(nnc3C3CC3)C2)cs1 | 8.81
51 | CCN(CC)CCNC(=O)c1cc(OC)c2ccoc2c1 | 31.1
52 | COc1cccc2c(=O)n(Cc3cccnc3)cnc12 | -20
53 | N#Cc1ccc(F)c(CN2CCNC(=O)C2c2cccs2)c1 (stereo not drawn) | 23.1
54 | O=C(NCc1csc(Br)c1)c1cnccn1 | -43.6
55 | CC(C)c1nc(CN2CCOC(Cn3cncn3)C2)cs1 (stereo not drawn) | -33.9
56 | CCn1c(N)nc2cc(C(=O)NCCNc3ncccc3C)cnc21 | -87.1
57 | COc1c(CNCC(=O)N2CCN(C)CC2)c(C(C)C)nn1C | 42.1
58 | CNc1cc2c(nn1)CCN(C(=O)c1cccc3c1OCO3)C2 | -13.3
59 | COc1ccc(-c2ccnc3nc(N4CCCCC4)[nH]c(=O)c23)cc1 | 30.8
60 | CCCc1nc(C)c(C(=O)NCCNc2ncccc2C#N)s1 | -24.2
61 | Cc1cccc(CN2CCc3nnc(CN4CCCCC4)n3CC2)n1 | -89.8
62 | O=S(=O)(NCc1ccccc1)Nc1ccc(-n2ccnc2)cc1 | 44.8
63 | Cc1nccn1CC1CCCN(C(=O)c2cnn(C)c2)C1 (stereo not drawn) | 20.4
64 | COCCN1CCN(Cc2coc(-c3ccccc3Cl)n2)CC1 | 63.8
65 | CCn1ccnc1CN1CCCC1c1c(C)nn(C)c1OC (stereo not drawn) | 65.4
66 | CC1(C)CN(C(CNC2=NCCN2)c2ccc(Cl)cc2)CCO1 (stereo not drawn) | 1.84
67 | CN(C)CCNc1cc(-c2ccccc2C(N)=O)c2cc[nH]c2n1 | 15.8
68 | CN(Cc1cccc(F)c1)C(=O)CN1CCOC(Cn2cccn2)C1 (stereo not drawn) | -14.8
